Laboratory results reported in PubChem BioAssay AID1159580 (chemical genetic matrix, 2015).
The whole screen tested about 5,500 compounds, of which about 2,000 (36%) were called active. Not shown: some 18% with an inconclusive outcome. Cut-off read from the data, not from the text of the source: active = normalized growth mostly below about 0.91 (no sharp cut-off); inconclusive = no clear call, values can overlap the other calls; inactive = mostly above about 0.92. The list shows a part of the results.

Test: chemical genetic growth profiling, strain panel (AID 1159580);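 note: tested at 20 µM; growth read once vehicle control cultures reached saturation at 30 °C; 1 = growth at the plate median or of vehicle wells; lower values mean less growth of the strain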
Conditions: S. cerevisiae deletion strains, growth OD

Measured: normalized growth

CCCc1cc(OC)c2c(c1)OCO2
inactive: locus YAL021C, strain ccr4, active compounds read low 1.04 | locus YAL026C, strain drs2, active compounds read low 0.988 | locus YAL030W, strain snc1, active compounds read low 0.999 | locus YBL061C, strain skt5, active compounds read low 0.993 | locus YBR009C, strain hhf1, active compounds read low 0.988 | locus YBR023C, strain chs3, active compounds read low 0.991 | locus YBR171W, strain sec66, active compounds read low 0.973 | locus YBR231C, strain swc5, active compounds read low 1.01 | locus YBR279W, strain paf1, active compounds read low 1 | locus YCL011C, strain gbp2, active compounds read low 0.999 | locus YCL016C, strain dcc1, active compounds read low 0.98 | locus YCL069W, strain vba3, active compounds read low 0.996 | locus YCR088W, strain abp1, active compounds read low 0.985 | locus YDL005C, strain med2, active compounds read low 0.975 | locus YDL040C, strain nat1, active compounds read low 0.978 | locus YDR001C, strain nth1, active compounds read low 0.987 | locus YDR069C, strain doa4, active compounds read low 0.994 | locus YDR137W, strain rgp1, active compounds read low 0.94 | locus YDR159W, strain sac3, active compounds read low 0.943 | locus YDR195W, strain ref2 0.974 | locus YDR297W, strain sur2, active compounds read low 0.995 | locus YDR334W, strain swr1, active compounds read low 1.01 | locus YDR335W, strain msn5, active compounds read low 0.988 | locus YDR392W, strain spt3, active compounds read low 0.952 | locus YEL003W, strain gim4, active compounds read low 0.994 | locus YEL037C, strain rad23, active compounds read low 0.998 | locus YEL061C, strain CIN8 (second series), active compounds read low 0.979 | locus YER015W, strain faa2, active compounds read low 0.989 | locus YER016W, strain bim1, active compounds read low 0.977 | locus YER111C, strain swi4, active compounds read low 0.976 | locus YER155C, strain BEM2 (second series), active compounds read low 0.928 | locus YFR010W, strain ubp6, active compounds read low 0.999 | locus YGL167C, strain pmr1, active compounds read low 0.983 | locus YGL173C, strain kem1, active compounds read low 0.987 | locus YGL227W, strain vid30, active compounds read low 0.974 | locus YGL240W, strain doc1, active compounds read low 1 | locus YGL253W, strain hxk2, active compounds read low 0.995 | locus YHR013C, strain ard1, active compounds read low 1.11 | locus YHR027C, strain rpn1, active compounds read low 0.982 | locus YHR030C, strain SLT2, active compounds read low 0.944 | locus YHR079C, strain IRE1, active compounds read low 0.946 | locus YHR142W, strain chs7, active compounds read low 0.974 | locus YJL092W, strain hpr5, active compounds read low 0.985 | locus YJL095W, strain BCK1 (second series), active compounds read low 1 | locus YJL095W, strain BCK1, active compounds read low 1.02 | locus YJL115W, strain asf1, active compounds read low 0.98 | locus YJL129C, strain trk1, active compounds read low 0.992 | locus YJL154C, strain vps35, active compounds read low 0.994 | locus YJL164C, strain tpk1, active compounds read low 1 | locus YJL166W, strain qcr8, active compounds read low 0.985 | locus YJL187C, strain SWE1, active compounds read low 1 | locus YJR066W, strain TOR1, active compounds read low 0.937 | locus YKL160W, strain elf1, active compounds read low 0.983 | locus YKR026C, strain gcn3, active compounds read low 0.971 | locus YKR091W, strain srl3, active compounds read low 0.984 | locus YLL001W, strain dnm1, active compounds read low 0.999 | locus YLL026W, active compounds read low 0.992 | locus YLL041C, strain sdh2, active compounds read low 0.997 | locus YLR027C, strain aat2, active compounds read low 0.984 | locus YLR113W, strain HOG1, active compounds read low 1.04 | locus YLR221C, strain rsa3, active compounds read low 0.989 | locus YLR258W, strain gsy2, active compounds read low 0.998 | locus YLR262C, strain YPT6 (second series), active compounds read low 0.927 | locus YLR320W, strain mms22, active compounds read low 1 | locus YLR342W, strain FKS1, active compounds read low 0.977 | locus YLR357W, strain rsc2, active compounds read low 0.974 | locus YLR370C, strain arc18, active compounds read low 0.984 | locus YLR384C, strain iki3, active compounds read low 0.995 | locus YML120C, strain ndi1, active compounds read low 0.987 | locus YMR058W, strain fet3, active compounds read low 1.02 | locus YMR125W, strain sto1, active compounds read low 0.971 | locus YMR129W, active compounds read low 0.975 | locus YMR205C, strain PFK2, active compounds read low 0.98 | locus YMR231W, strain pep5, active compounds read low 1 | locus YNL071W, strain lat1, active compounds read low 0.998 | locus YNL183C, strain NPR1, active compounds read low 1.01 | locus YNL209W, strain ssb2, active compounds read low 0.967 | locus YNL248C, strain rpa49, active compounds read low 0.989 | locus YNL322C, strain KRE1 (second series), active compounds read low 0.976 | locus YNR049C, strain mso1, active compounds read low 0.992 | locus YOR001W, strain rrp6, active compounds read low 0.999 | locus YOR070C, strain gyp1, active compounds read low 0.997 | locus YOR080W, strain dia2, active compounds read low 0.966 | locus YOR083W, strain WHI5, active compounds read low 0.938 | locus YOR106W, strain vam3, active compounds read low 0.976 | locus YOR231W, strain MKK1, active compounds read low 0.957 | locus YOR265W, strain rbl2, active compounds read low 0.981 | locus YOR270C, strain vph1, active compounds read low 1 | locus YOR290C, strain snf2, active compounds read low 0.995 | locus YPL051W, strain arl3, active compounds read low 0.991 | locus YPL078C, strain atp4, active compounds read low 0.981 | locus YPL106C, strain sse1, active compounds read low 0.976 | locus YPL240C, strain hsp82, active compounds read low 0.974 | locus YPL256C, strain CLN2, active compounds read low 0.953
